Screening data deposited in PubChem BioAssay by National Center for Advancing Translational Sciences (NCATS).
Sampled rows, rich in hits. Any-hit rate of the full collection: about 5.9%.
FBPA coupling cs: inhibits coupling enzyme system, counter-screen for aldolase hits; coupling enzyme system counterscreen, AmpLite Red fluorescence; AID 2472; activity change, negative = inhibition, % at 58.2 µM, hits read low; 290,000 tested, 0.67% active; in the data active = activity change below about -30%; also: % is scaled to controls: 0 for no effect and ±100 for the full control effect
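First, compound is pin-transferred into glyceraldehyde-3-phosphate coupling-enzyme reagent at 57.5 uM final and held 10 min at RT. Next, substrate, coupling system and AmpLite Red are added. After 20 min RT, fluorescence (525/598 nm) is read.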
RORgamma inh: inhibitors of mouse ROR gamma transcriptional activity | Drosophila S2 Gal4-RORgamma UAS-luciferase reporter, 20 h | AID 2551 | P51450 | Potency, µM (series often up to 53.6 µM), inactives show at the highest dose activity change, negative = inhibition, actives largely listed as inhibitors | 310,000 tested, 5.4% active; also: potency is read from the fitted curve at half-maximal effect; % is scaled to controls: 0 for no effect and ±100 for the full control effect; nearly all actives have a fitted effect of over 60% in size
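Drosophila S2 cells stably expressing Gal4-DBD/mouse RORγ fusion under metallothionein promoter plus UAS-luciferase; compound 1 h, then 700 uM CuSO4 induction for 20 h at ambient temperature; inhibition read as reduced luminescence.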
GALK inhibitor: inhibitors of human galactokinase; Potency, µM (titrated, usually from 57.5 µM), inactives show at the top dose activity change, negative = inhibition, usual class: inhibitors; 270,000 tested, 0.007% active; Purified GALK, Kinase-Glo residual ATP luminescence; AID 1868; P51570; also: potency is read from the fitted curve at half-maximal effect; % is scaled to controls: 0 for no effect and ±100 for the full control effect
Target sequence (P51570 whole entry, looked up): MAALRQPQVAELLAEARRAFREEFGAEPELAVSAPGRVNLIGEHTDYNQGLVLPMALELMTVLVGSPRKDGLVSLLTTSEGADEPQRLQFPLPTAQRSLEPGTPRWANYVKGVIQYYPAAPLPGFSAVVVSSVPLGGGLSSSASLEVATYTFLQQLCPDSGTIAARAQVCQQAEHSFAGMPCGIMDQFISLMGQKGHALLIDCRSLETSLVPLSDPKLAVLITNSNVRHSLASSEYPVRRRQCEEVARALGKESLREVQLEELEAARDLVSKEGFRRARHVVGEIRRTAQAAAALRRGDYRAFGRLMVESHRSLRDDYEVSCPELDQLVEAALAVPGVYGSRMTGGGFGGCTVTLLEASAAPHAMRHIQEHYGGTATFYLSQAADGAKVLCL
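Kinase-Glo Plus luminescence measured ATP left after a 1 h room-temperature reaction. The reaction used 5 nM GALK, 100 uM galactose and 35 uM ATP at pH 8.0 (20 mM HEPES, 5 mM MgCl2, 60 mM NaCl, 1 mM DTT, 0.01% BSA).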
TrxR1 inh-1: blocks rat thioredoxin reductase 1 | 390,000 tested, 1% active | AID 588453 | recombinant rTrxR1, NADPH fluorescence consumption, selenite substrate | Potency, µM (titrated, usually from 114 µM), for inactives: at the top dose activity change, negative = inhibition, most hits filed as inhibitors; also: potency is read from the fitted curve at half-maximal effect; % is scaled to controls: 0 for no effect and ±100 for the full control effect; nearly all actives have a fitted effect of over 65% in size
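Rat TrxR1 (90 nM in the dispensed reagent) was pre-reduced with 400 uM NADPH for 5 min at room temperature, then incubated with compound for 15 min. After 400 uM selenite was added, NADPH fluorescence (Ex 340/Em 450 nm) was followed for 8 min.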
TrxR1 substrate: rat thioredoxin reductase 1 substrate activity; 390,000 tested, 0.01% active; purified TrxR1 substrate turnover, NADPH consumption readout; Potency, µM (highest dose often 114 µM), without a hit: at the highest dose activity change, negative = substrate turnover; O89049; also: potency is read from the fitted curve at half-maximal effect; % is scaled to controls: 0 for no effect and ±100 for the full control effect; nearly all actives have a fitted effect of over 50% in size
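Rat TrxR1, dispensed at 90 nM, was prereduced with 400 uM NADPH (final) for 5 min at ~22 deg C, then incubated with compound 15 min before 400 uM selenite. A first-read NADPH fluorescence drop versus no-compound background flagged substrates.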
VP16 counter: inhibits Gal4-VP16 luciferase reporter, ROR gamma counter-screen. Drosophila S2 Gal4-VP16 UAS-luciferase, luminescence, 20 h. Potency, µM (doses to about 53.6 µM), inactives show top-dose activity, negative = inhibition, most hits filed as inhibitors. 310,000 tested, 3.5% active;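 also: Gal4-VP16 expression switched on by copper sulfate through the metallothionein promoter; potency is read from the fitted curve at half-maximal effect; % is scaled to controls: 0 for no effect and ±100 for the full control effect; nearly all actives have a fitted effect of over 50% in size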
TRb-SRC2 inh: TRb-SRC2 (human) interaction inhibition; AID 2444; Potency, µM; 30 tested, 50% active; shares compounds with TrxR1 inh-1; AlphaScreen TRb LBD-SRC2 peptide binding, luminescence; calls by dose curve
HepG2 viability: counter-screen for TRb-SRC2 inhibitors: HepG2 cytotoxicity. 40 tested, 50% active. AID 2447. HepG2 viability, ATP luminescence (CellTiter-Glo), 72 h. Potency, µM. shares compounds with TrxR1 inh-1; calls by dose curve
AR SRC2 FP: selectivity of TRb-SRC2 inhibitors: human androgen receptor-SRC2 inhibition. 25 tested, under 10 active. shares compounds with TrxR1 inh-1. AR-LBD Tx-SRC2-3 fluorescence polarization, 3 h. calls only; call rule not given here
PPARg DRIP2 FP: selectivity of TRb-SRC2 inhibitors: human PPARgamma coactivator binding inhibition | shares compounds with TrxR1 inh-1 | PPARg LBD / Texas Red DRIP-2 peptide, fluorescence polarization, 3 h | Potency, µM | 25 tested, under 10 active; calls by dose curve
VDR SRC2 FP: selectivity of TRb-SRC2 inhibitors: human vitamin D receptor-SRC2 inhibition; shares compounds with TrxR1 inh-1; VDR LBD/SRC2-3 peptide, fluorescence polarization, 3 h; Potency, µM; 25 tested, under 10 active; calls by dose curve
GR counterassay: counter-screen for TrxR1 inhibitors: human glutathione reductase inhibition; shares compounds with TrxR1 inh-1; purified GR, DTNB reduction absorbance 405 nm kinetic; activity change, negative = inhibition, % at 57.1 µM; 55 tested, under 10 active
TrxR1 inh-2: rat TrxR1 inhibition, primary screen retest; AID 652023; Potency, µM, usual class: inhibitors; recombinant TrxR1, NADPH fluorescence consumption, selenite substrate; shares compounds with TrxR1 inh-1; 55 tested, 50% active
TrxR1 insulin MOA: TrxR1 inhibition in insulin mechanism assay; 55 tested, 20% active; shares compounds with TrxR1 inh-1; TrxR1 Trx-coupled insulin reduction, NADPH absorbance 340 nm; AID 652037; Potency, µM;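 active = compounds with a measured potency under 100 micromolar; inconclusive = filed, but no rule given; inactive = potency at or above that, or unmeasurable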
TrxR1 inh-3: rat thioredoxin reductase 1 inhibition, DTNB assay. shares compounds with TrxR1 inh-1. Potency, µM. purified TrxR1, DTNB reduction, A412. 55 tested, 90% active;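 active = a half-inhibiting concentration could be measured and was below 100 µM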
* hit, by the source's call; [ ] = dose if it differs, or a comment. Unless noted, calls follow the shape of the dose curve; as a rule, active = well fitted curve in the direction sought with a large enough effect; inconclusive = small, poorly fitted or top-dose-only effect, or another doubt; inactive = no such curve, though single readings can be large; an effect the other way counts as inactive or inconclusive.

What do the screens show for `O=C(Nc1ccccc1)c1ccc2nc(-c3ccco3)c(-c3ccco3)nc2c1`?
FBPA coupling cs: -38*; RORgamma inh: -20%; GALK inhibitor: -3%; TrxR1 inh-1: 4µM*; TrxR1 substrate: -6%; VP16 counter: inconclusive; GR counterassay: -27; TrxR1 inh-2: 3.8*; TrxR1 insulin MOA: inactive; TrxR1 inh-3: 1.6µM*

How did O=C(COC(=O)c1ccc(F)c([N+](=O)[O-])c1)NC1C2CC3CC(C2)CC1C3 (stereo not drawn) do in these assays?
TRb-SRC2 inh: 8.7µM*; HepG2 viability: inconclusive; AR SRC2 FP: inactive; PPARg DRIP2 FP: inactive; VDR SRC2 FP: inactive

Results for COc1ccc(/C=N/NC(=O)CCC(=O)Nc2ccc(Br)cc2)c(OC)c1 ?
FBPA coupling cs: 9; RORgamma inh: inconclusive; GALK inhibitor: 1%; TrxR1 inh-1: 26%[57.1 µM]; TrxR1 substrate: 8%[57.1 µM]; VP16 counter: inconclusive

Results for O=C(O)c1ccccc1C(=O)Nc1ccccn1 ?
FBPA coupling cs: 3; RORgamma inh: 6%[0.365 µM]; GALK inhibitor: 0%; TrxR1 inh-1: -7%; TrxR1 substrate: -1%

Results for Cc1ccc(C2C(C(=O)c3cc4ccccc4o3)=C(O)C(=O)N2CCN2CCOCC2)cc1 (stereo not drawn) ?
RORgamma inh: -8%; GALK inhibitor: -7%; TrxR1 inh-1: 45µM*; TrxR1 substrate: -6%; VP16 counter: 17%; GR counterassay: inconclusive; TrxR1 inh-2: inconclusive; TrxR1 insulin MOA: inactive; TrxR1 inh-3: 0.33µM*

Results for O=C(c1ccc(-c2ccc([N+](=O)[O-])cc2)o1)N1CCCCCCC1 ?
TrxR1 inh-1: 5µM*; TrxR1 substrate: -11%; GR counterassay: -19; TrxR1 inh-2: 4.7*; TrxR1 insulin MOA: inactive; TrxR1 inh-3: 1µM*

How did CCOC(=O)C1(Cc2cccc(F)c2)CCN(C(=O)C2CCC2)CC1 do in these assays?
FBPA coupling cs: 2; RORgamma inh: 16%; GALK inhibitor: 4%; TrxR1 inh-1: 1%; TrxR1 substrate: -1%; VP16 counter: 1%

How did CCn1cc(CNC(=O)c2ccc(C)s2)cn1 do in these assays?
FBPA coupling cs: 0; RORgamma inh: 15%; GALK inhibitor: -1%; TrxR1 inh-1: 13%; TrxR1 substrate: -2%; VP16 counter: -4%

Results for Cc1ccc(-c2nnc(Nc3ccc(C(N)=O)cc3)c3ccccc23)cc1S(=O)(=O)N1CCCCC1 ?
TrxR1 inh-1: 1%; TrxR1 substrate: -2%

Results for O=C(COC(=O)c1ccc(Cl)c([N+](=O)[O-])c1)NC1C2CC3CC(C2)CC1C3 (stereo not drawn) ?
TRb-SRC2 inh: inactive; HepG2 viability: inactive; AR SRC2 FP: inactive; PPARg DRIP2 FP: inactive; VDR SRC2 FP: inactive

How did O=C(COC(=O)c1cccc([N+](=O)[O-])c1Cl)NC1C2CC3CC(C2)CC1C3 (stereo not drawn) do in these assays?
TRb-SRC2 inh: 44µM*; HepG2 viability: inactive; AR SRC2 FP: inactive; PPARg DRIP2 FP: inactive; VDR SRC2 FP: inactive

Results for CC1=C(C(N)=O)C(c2cccs2)NC(=S)N1 (stereo not drawn) ?
FBPA coupling cs: 7; RORgamma inh: -8%; GALK inhibitor: 9%; TrxR1 inh-1: 7%[57.1 µM]; TrxR1 substrate: 8%[57.1 µM]; VP16 counter: 6%

Results for CCn1c(C)nc2cc(C(=O)OC)ccc21 ?
FBPA coupling cs: 0; RORgamma inh: 21%; GALK inhibitor: -3%; TrxR1 inh-1: 19%[57.1 µM]; TrxR1 substrate: 7%[57.1 µM]; VP16 counter: 1%

Results for COc1cc(/C=N/n2c(-c3ccccc3)n[nH]c2=S)ccc1O ?
FBPA coupling cs: 7; RORgamma inh: 2%; GALK inhibitor: -2%; TrxR1 inh-1: -12%; TrxR1 substrate: 1%; VP16 counter: 1%

Results for CCOc1ccccc1-c1nnc2n1N=C(c1ccc(OC)c(OC)c1)CS2 ?
FBPA coupling cs: 2; RORgamma inh: -14%; VP16 counter: 0%

How did CCN(CC)S(=O)(=O)c1cccc(C(=O)NCC(c2ccccc2)N(C)C)c1 (stereo not drawn) do in these assays?
FBPA coupling cs: -2; RORgamma inh: 35%; GALK inhibitor: -2%; TrxR1 inh-1: 8%[57.1 µM]; TrxR1 substrate: 7%[57.1 µM]; VP16 counter: 2%

How did CCC(C)(C)n1nnnc1C(c1ccc(O)c(OC)c1)N1CCc2ccccc2C1 (stereo not drawn) do in these assays?
FBPA coupling cs: -1; RORgamma inh: -26%; GALK inhibitor: -3%; TrxR1 inh-1: 0.079µM*; TrxR1 substrate: 7%; VP16 counter: 19%; GR counterassay: 8; TrxR1 inh-2: 0.34*; TrxR1 insulin MOA: inactive; TrxR1 inh-3: 0.011µM*
